In PubChem BioAssay (Tox21) one finds Potency and max activation data, which are given here for eleven compounds.

A short description of assay [1]: Human pregnane X receptor (PXR) small molecule agonists, qHTS cell viability counter screen (AID 1346977). Also: nearly all actives have a fitted effect of over 50% in size. Also: potency is read from the fitted curve at half-maximal effect. The method in brief:
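Fluorescence read-out (CellTiter-Fluor) of viability in PXR-Luc HepG2 cells, multiplexed with the luciferase agonist read. Compounds in DMSO added after 5hr plating; 24hr total exposure at 37C, 5% CO2.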
On the technique in general: Quantitative high-throughput screening tests each substance at several concentrations.

The nature of assay [2]: Caspase-3/7 induction in HepG2 cells by small molecules, qHTS assay (AID 1346978). Also: nearly all actives have a fitted effect of over 15% in size. The method, boiled down:
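Wild-type HepG2 cells, 2,000/well, settled 5 hr at 37 C and 5% CO2, then compound-treated for 17 hr; caspase-3/7 activity read by luminescent Caspase-Glo 3/7 after 30 min at room temperature.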

The nature of assay [3]: Caspase-3/7 induction in CHO-K1 cells by small molecules, qHTS cell viability counter screen (AID 1346979). Also: nearly all actives have a fitted effect of over 35% in size. Also: potency is read from the fitted curve at half-maximal effect. The method in brief: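 CHO-K1 wt, 1,500 cells/well; 5hr pre-incubation 37C/5% CO2; compound pin transfer (DMSO); 16hr exposure; CellTiter-Fluor added, 1hr, fluorescence read.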
Assay [4] can be described thus: Caspase-3/7 induction in CHO-K1 cells by small molecules, qHTS assay (AID 1346980). Also: nearly all actives have a fitted effect of over 15% in size. The method in brief: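 Wild-type CHO-K1 cells exposed to compounds for 17hr at 37 C, 5% CO2. Caspase-3/7 activity then measured by Caspase-Glo 3/7 luminescence after 30min at room temperature.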
For assay [5], the target named is Nuclear receptor subfamily 1 group I member 2 (Homo sapiens) (UniProt O75469). Nature of the assay: Human pregnane X receptor (PXR) small molecule agonists, qHTS assay (AID 1346982). Also: nearly all actives have a fitted effect of over 35% in size. Also: potency is read from the fitted curve at half-maximal effect. The method in brief: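 Luciferase signal from ONE-Glo (30 min, room temperature) measured activation of hPXR-driven CYP3A4 reporter expression in PXR-Luc HepG2 cells treated with compounds for 24 hr at 37 C.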
Sequence of Nuclear receptor subfamily 1 group I member 2 (Homo sapiens) (O75469 whole entry, looked up): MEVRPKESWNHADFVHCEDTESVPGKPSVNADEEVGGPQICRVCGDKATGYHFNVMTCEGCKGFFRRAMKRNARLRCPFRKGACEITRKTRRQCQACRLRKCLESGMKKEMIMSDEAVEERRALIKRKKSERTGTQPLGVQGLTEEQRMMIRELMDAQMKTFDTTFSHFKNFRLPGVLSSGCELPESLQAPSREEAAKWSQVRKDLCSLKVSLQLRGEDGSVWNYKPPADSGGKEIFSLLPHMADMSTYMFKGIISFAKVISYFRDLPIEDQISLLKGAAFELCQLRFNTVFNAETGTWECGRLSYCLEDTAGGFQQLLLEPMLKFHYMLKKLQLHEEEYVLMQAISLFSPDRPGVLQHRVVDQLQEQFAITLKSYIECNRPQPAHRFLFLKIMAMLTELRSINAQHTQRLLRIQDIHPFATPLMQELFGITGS

The target in assay [6] is Cytochrome P450 2D6 (Homo sapiens) (UniProt P10635). Nature of the assay: Cytochrome P450 Family 2 Subfamily D Member 6 (CYP2D6) small molecule antagonists: luciferase reporter qHTS assay (AID 1671196). Also: nearly all actives have a fitted effect of over 50% in size. Also: potency is read from the fitted curve at half-maximal effect. The method in brief: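 Read-out is luminescence from luciferin formed by CYP2D6 turnover of a proluciferin substrate, recorded as relative luminescence units. Reactions ran 1 h at room temperature after NADPH regeneration solution was added.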
Sequence of Cytochrome P450 2D6 (Homo sapiens) (P10635 whole entry, looked up): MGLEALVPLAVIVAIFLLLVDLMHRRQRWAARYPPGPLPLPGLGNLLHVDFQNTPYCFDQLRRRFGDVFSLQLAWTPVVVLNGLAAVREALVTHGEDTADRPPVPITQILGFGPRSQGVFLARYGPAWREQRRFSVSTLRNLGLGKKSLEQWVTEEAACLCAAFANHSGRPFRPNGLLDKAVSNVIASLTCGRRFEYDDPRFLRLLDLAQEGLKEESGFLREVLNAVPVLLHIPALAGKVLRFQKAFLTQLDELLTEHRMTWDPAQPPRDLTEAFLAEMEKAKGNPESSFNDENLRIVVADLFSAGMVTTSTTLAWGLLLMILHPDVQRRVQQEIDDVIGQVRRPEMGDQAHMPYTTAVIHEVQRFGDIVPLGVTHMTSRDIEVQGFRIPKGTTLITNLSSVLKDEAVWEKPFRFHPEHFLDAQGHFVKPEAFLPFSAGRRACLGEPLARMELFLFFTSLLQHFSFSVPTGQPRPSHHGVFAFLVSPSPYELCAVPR
For orientation: In a reporter assay the amount or activity of a reporter protein is the signal.

Assay [7] addresses Cytochrome P450 2C19 (Homo sapiens) (UniProt P33261). Nature of the assay: Cytochrome P450 Family 2 Subfamily C Member 19 (CYP2C19) small molecule antagonists: luciferase reporter qHTS assay (AID 1671197). Also: nearly all actives have a fitted effect of over 65% in size. Also: potency is read from the fitted curve at half-maximal effect. The method, boiled down: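 First, compounds are pinned into enzyme-substrate mix and held 10 min at room temperature. Second, NADPH regeneration solution is added and plates incubate 1 h at 37C. Third, detection reagent is added and luminescence read after 20 min.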

Assay [8] deals with Cytochrome P450 2C9 (Homo sapiens) (UniProt P11712). Nature of the assay: Cytochrome P450 Family 2 Subfamily C Member 9 (CYP2C9) small molecule antagonists: luciferase reporter qHTS assay (AID 1671198). Also: nearly all actives have a fitted effect of over 50% in size. Also: potency is read from the fitted curve at half-maximal effect. The method, boiled down: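 P450-Glo proluciferin substrate with CYP2C9 enzyme; 10 min RT preincubation, then NADPH regeneration 1 h at 37C; luciferin detection reagent 20 min RT, luminescence in relative luminescence units.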
Sequence of Cytochrome P450 2C9 (Homo sapiens) (P11712 whole entry, looked up): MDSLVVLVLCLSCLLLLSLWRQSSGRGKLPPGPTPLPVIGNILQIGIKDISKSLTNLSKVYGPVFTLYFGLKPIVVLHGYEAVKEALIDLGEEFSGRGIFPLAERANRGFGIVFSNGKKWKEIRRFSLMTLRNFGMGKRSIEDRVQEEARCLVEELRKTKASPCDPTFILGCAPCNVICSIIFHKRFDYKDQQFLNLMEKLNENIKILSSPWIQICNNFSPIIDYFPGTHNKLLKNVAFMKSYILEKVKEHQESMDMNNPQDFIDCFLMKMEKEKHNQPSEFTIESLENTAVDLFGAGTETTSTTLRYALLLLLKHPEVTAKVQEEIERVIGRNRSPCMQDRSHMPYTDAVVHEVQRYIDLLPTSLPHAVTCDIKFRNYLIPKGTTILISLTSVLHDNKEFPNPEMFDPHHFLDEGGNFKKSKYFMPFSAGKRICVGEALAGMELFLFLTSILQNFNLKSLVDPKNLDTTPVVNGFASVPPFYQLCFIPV

Assay [9] concerns the target Voltage-gated inwardly rectifying potassium channel KCNH2 (Homo sapiens) (UniProt Q12809). The experiment in a line: Human Ether-a-go-go-Related Gene (hERG) channel small molecule antagonists: fluorescence cell-based qHTS assay (AID 1671200). Also: nearly all actives have a fitted effect of over 50% in size. Also: potency is read from the fitted curve at half-maximal effect. The method, boiled down:
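Read-out: thallium influx as a surrogate for potassium, tracked as fluorescence (480 nm ex/540 nm em) every second for 2 min after Stimulus Buffer addition in dye-loaded hERG-U2OS cells.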
A general note: The hERG channel carries a current that helps repolarise heart muscle cells.

Assay [10] has as its target Cytochrome P450 3A4 (Homo sapiens) (UniProt P08684). The experiment in a line: Cytochrome P450 Family 3 Subfamily A Member 4 (CYP3A4) small molecule antagonists: luciferase reporter qHTS assay (AID 1671201). The method in brief:
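Luminescent readout (RLU) proportional to CYP3A4 activity, from luciferin generated off a proluciferin substrate. Enzyme–substrate mix plus compound 10 min at room temp, NADPH regeneration 1 h, detection reagent 20 min.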

For assay [11], the target named is Nuclear receptor subfamily 1 group I member 2 (Rattus norvegicus) (UniProt Q9R1A7). The experiment in a line: Rat pregnane X receptor (rPXR) activation by small molecules, qHTS assay (AID 1346983). Also: nearly all actives have a fitted effect of over 20% in size. Also: potency is read from the fitted curve at half-maximal effect. The settings on record: rPXR luciferase reporter cells, One-Glo luminescence, 24 h; max activation: active compounds read high. The method in brief: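 Cell-based rPXR activation assay: rPXR cells, 2,000 per well, rested 5hr at 37 C, then exposed to compounds in DMSO for 24 hr at 37 C. Luciferase activity read by One-Glo luminescence after 30 min at room temperature.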
Sequence of Nuclear receptor subfamily 1 group I member 2 (Rattus norvegicus) (Q9R1A7 whole entry, looked up): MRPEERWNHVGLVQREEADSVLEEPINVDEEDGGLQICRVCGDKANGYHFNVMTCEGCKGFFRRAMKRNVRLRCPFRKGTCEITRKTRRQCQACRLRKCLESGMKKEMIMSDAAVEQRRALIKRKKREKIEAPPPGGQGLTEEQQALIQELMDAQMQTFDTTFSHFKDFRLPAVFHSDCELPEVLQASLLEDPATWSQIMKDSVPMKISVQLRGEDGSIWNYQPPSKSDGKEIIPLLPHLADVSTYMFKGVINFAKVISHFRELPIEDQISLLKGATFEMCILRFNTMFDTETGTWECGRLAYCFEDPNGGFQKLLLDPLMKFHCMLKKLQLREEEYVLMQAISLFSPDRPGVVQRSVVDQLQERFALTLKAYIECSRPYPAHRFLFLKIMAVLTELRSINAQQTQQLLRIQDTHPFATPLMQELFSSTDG

Assay [12] has as its target Nuclear receptor subfamily 1 group I member 2 (Homo sapiens) (UniProt O75469). Nature of the assay: CYP3A4 induction through human pregnane X receptor (PXR) by small molecules, qHTS assay (AID 1346984). Also: nearly all actives have a fitted effect of over 40% in size. Also: potency is read from the fitted curve at half-maximal effect. The method, boiled down: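 Luminescence readout: luciferase signal after One-Glo (30 min, room temperature), following 3 h at 37C with 3uM final Luciferin-IPA P450 substrate. Cells were DPX-2 (HepG2, PXR/CYP3A4-luc co-transfected) dosed for 24 h.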

The target is the same in assay [13]. The experiment in a line: Human pregnane X receptor (PXR) activation by small molecules, qHTS assay (AID 1346985). Also: nearly all actives have a fitted effect of over 40% in size. Also: potency is read from the fitted curve at half-maximal effect. The method in brief:
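DPX-2 cells (HepG2 co-transfected with a PXR response element and a CYP3A4-promoter luciferase construct) were seeded at 2,000 per well, rested 5 hr at 37C, then exposed to DMSO-dissolved compounds for 24 hr. Activation was read as luciferase luminescence.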

Assay [14] concerns the target Cytochrome P450 1A2 (Homo sapiens) (UniProt P05177). Nature of the assay: Cytochrome P450 Family 1 Subfamily A Member 2 (CYP1A2) small molecule antagonists: luciferase reporter qHTS assay (AID 1671199). Also: nearly all actives have a fitted effect of over 50% in size. Also: potency is read from the fitted curve at half-maximal effect. The method, boiled down: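 P450-Glo CYP1A2, 1536-well qHTS: enzyme/proluciferin substrate + cpd (DMSO), 10 min RT; NADPH regen, 1 h RT; detection reagent, 20 min; luminescence, RLU.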

Assay [15] can be described thus: Caspase-3/7 induction in HepG2 cells by small molecules, qHTS cell viability counter screen (AID 1346981). Also: nearly all actives have a fitted effect of over 30% in size. Also: potency is read from the fitted curve at half-maximal effect. The method in brief:
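HepG2, WT, 2,000 cells/well; 5 hr pre-incubation 37 C/5% CO2; compound pin-transferred from DMSO; 16 hr exposure; CellTiter-Fluor, 1 hr; fluorescence read.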

Unmarked numbers belong to inactive results. Records with an inconclusive call do not appear. Active and inactive are the calls of the source. Calls follow the shape of the dose curve; as a rule, active = well fitted curve in the direction sought with a large enough effect in the repeat runs; inconclusive = weak or mixed curves; inactive = no such curve, though single readings can be large; an effect the other way counts as inactive or inconclusive.
% is scaled to controls: 0 for no effect and ±100 for the full control effect.

Sequence of Cytochrome P450 3A4 (Homo sapiens) (P08684 whole entry, looked up): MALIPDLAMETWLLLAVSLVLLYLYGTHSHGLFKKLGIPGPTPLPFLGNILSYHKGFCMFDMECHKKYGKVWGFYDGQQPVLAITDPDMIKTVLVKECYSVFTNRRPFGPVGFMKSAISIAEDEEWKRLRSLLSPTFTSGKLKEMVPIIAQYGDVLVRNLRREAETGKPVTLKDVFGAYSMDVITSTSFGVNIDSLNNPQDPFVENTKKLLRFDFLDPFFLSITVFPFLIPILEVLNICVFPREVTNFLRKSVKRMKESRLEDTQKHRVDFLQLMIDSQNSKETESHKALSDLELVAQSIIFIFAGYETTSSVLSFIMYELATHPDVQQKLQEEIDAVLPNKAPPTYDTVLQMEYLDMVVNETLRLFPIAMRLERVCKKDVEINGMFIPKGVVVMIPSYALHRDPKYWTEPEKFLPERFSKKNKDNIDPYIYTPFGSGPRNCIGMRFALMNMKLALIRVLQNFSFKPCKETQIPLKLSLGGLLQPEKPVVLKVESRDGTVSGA
Sequence of Cytochrome P450 1A2 (Homo sapiens) (P05177 whole entry, looked up): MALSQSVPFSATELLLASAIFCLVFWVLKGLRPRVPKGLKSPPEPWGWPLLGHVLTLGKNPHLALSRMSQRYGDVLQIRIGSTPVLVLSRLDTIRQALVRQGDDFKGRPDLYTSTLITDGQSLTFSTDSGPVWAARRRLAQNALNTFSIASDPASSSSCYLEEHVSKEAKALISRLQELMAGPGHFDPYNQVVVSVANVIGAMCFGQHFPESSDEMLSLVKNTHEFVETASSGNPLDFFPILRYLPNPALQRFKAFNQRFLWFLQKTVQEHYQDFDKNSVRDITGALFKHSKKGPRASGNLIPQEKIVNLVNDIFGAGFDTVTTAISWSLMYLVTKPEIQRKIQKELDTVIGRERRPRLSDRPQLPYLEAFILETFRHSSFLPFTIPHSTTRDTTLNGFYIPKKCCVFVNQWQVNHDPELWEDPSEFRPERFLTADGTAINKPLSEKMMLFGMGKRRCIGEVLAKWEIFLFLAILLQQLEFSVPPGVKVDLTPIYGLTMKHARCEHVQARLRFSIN
Sequence of Cytochrome P450 2C19 (Homo sapiens) (P33261 whole entry, looked up): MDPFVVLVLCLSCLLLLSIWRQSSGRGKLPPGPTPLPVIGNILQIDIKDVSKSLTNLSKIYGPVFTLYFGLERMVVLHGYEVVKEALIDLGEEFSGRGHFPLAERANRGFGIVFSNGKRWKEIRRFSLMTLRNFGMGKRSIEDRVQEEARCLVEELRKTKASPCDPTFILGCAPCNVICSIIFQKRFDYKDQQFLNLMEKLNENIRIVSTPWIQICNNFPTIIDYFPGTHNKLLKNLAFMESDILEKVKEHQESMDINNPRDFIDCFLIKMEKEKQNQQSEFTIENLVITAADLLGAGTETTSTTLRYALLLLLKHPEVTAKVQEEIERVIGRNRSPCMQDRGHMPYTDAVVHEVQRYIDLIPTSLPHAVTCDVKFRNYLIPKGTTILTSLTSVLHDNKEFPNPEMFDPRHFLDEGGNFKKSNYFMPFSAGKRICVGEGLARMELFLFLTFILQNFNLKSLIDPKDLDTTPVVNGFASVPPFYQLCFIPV
Sequence of Voltage-gated inwardly rectifying potassium channel KCNH2 (Homo sapiens) (Q12809 whole entry, looked up): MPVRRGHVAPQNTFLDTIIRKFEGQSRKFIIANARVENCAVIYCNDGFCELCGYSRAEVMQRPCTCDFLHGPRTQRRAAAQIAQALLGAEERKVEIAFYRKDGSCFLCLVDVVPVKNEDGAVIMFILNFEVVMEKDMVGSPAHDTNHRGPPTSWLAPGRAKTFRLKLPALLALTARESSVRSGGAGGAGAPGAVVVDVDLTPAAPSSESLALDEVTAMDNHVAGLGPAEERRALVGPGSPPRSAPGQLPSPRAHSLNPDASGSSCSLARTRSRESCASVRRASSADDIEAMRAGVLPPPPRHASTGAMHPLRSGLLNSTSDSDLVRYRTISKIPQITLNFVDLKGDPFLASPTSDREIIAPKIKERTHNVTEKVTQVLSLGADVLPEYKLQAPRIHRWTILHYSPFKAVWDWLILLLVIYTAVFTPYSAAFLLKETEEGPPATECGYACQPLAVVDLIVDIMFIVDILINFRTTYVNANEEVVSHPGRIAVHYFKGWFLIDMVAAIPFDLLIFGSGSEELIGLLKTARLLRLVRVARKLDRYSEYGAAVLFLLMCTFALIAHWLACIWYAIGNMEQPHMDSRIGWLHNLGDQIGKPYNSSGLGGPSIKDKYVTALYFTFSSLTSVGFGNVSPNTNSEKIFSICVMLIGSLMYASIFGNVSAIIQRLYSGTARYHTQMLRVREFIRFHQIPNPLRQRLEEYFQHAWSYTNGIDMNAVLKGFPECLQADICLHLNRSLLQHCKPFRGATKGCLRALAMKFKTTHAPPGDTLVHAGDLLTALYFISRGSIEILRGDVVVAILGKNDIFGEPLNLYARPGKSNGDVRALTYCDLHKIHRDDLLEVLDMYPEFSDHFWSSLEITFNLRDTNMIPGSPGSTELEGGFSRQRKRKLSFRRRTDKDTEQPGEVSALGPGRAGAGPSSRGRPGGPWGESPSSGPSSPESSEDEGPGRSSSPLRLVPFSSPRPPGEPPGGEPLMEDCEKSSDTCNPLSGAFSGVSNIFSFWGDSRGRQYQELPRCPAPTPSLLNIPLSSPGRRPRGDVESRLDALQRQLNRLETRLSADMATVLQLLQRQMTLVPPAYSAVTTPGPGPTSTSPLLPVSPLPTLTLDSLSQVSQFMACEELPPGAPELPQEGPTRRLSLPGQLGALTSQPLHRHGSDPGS

On to `C=C1[C@H]2CC[C@@H]3[C@H]2C(C)(C)CCC[C@]13C`, for which the Potency result in assay [1], in assay [2], in [3], in assay [4], in assay [5] and in [6] was “inactive” in each case. In addition, the Potency entry in assay [7], in [8], in assay [9] and in [10] was “inactive” in each case.
In the case of `CNCCCN1c2ccccc2CCc2ccccc21`, the Potency in assay [1] was 23.7 µM (active). Further, the Potency entry in assay [4], in assay [12], in assay [13], in assay [7], in assay [8] and in [14] was “inactive” in each case. In assay [11], the max activation was -1.95%.
Regarding `CN(C)CCCN1c2ccccc2Sc2ccccc21`, the results for the Potency in [1] and in assay [9] were 23.7 µM (active) and 9.52 µM (active), respectively. For the same compound, the Potency entry in assay [2] was “inactive”. In addition, the max activation in assay [11] is -2.41%.
For the compound `Cc1oc(-c2ccccc2)nc1CCOc1cccc2c1ccn2CCC(=O)O`, the Potency result in assay [2], in assay [4], in assay [5], in [6], in assay [14] and in assay [9] was “inactive” throughout. In assay [10], the Potency entry was “inactive”. Further, the Potency in assay [3] was 34.4 µM (active); in assay [15], 34.4 µM (active); in assay [8], 22.4 µM (active).
Turning to `COC(=O)C1=C(C)NC(COC(N)=O)=C(C(=O)OC(C)C)C1c1cccc(Cl)c1Cl` (centres undefined), the Potency entry in assay [1] and in assay [4] was “inactive” each time. Also, the Potency in assay [3] is 13.3 µM (active); in assay [8], 8.71 µM (active).
Consider `CCCCCCCCCCO[C@@H]1O[C@H](CO)[C@@H](O)[C@H](O)[C@H]1O`, for which the Potency entry in assay [1], in [2], in assay [4], in [15], in [6] and in [8] was “inactive” each time. In addition, the Potency entry in assay [14], in [9] and in assay [10] was “inactive” in each case.
As to `C[C@H](CCC(=O)O)[C@H]1CC[C@H]2[C@@H]3CC[C@@H]4C[C@H](O)CC[C@]4(C)[C@H]3C[C@H](O)[C@]12C`, the Potency result in [1], in assay [2], in assay [4] and in [9] was “inactive” throughout. Also, the Potency in [15] is 54.6 µM (active).
In the case of `C[C@H]1C[C@H]2[C@@H]3CCC4=CC(=O)C=C[C@]4(C)[C@@]3(Cl)[C@@H](O)C[C@]2(C)[C@@]1(O)C(=O)CO`, the Potency entry in [1], in assay [2], in assay [4], in assay [15], in assay [14] and in assay [10] was “inactive” in each case. Also, the Potency in assay [11] was 5.62 µM (active); in [12], 15.8 µM (active); in [13], 11.2 µM (active); in assay [6], 30.9 µM (active); in assay [8], 17.4 µM (active).
As for `Clc1ccc2c(c1)CCc1cccnc1C2=C1CCNCC1`, the Potency in assay [1] was 29.8 µM (active); in [13], 14.1 µM (active). The Potency result in assay [4] and in [5] was “inactive” in each case. In assay [11], the max activation was -7.49%.
With `CCCCCCCCCCCCCCCCOS(=O)(=O)O`, the Potency entry in [1], in assay [2], in assay [4], in [15], in assay [5] and in assay [7] was “inactive” in each case. Besides, the Potency entry in assay [14], in assay [9] and in assay [10] was “inactive” each time.
For the compound `Cn1c(=O)cc(Oc2ccc(F)cc2F)c2cnc(NCC(C)(C)O)nc21`, the Potency entry in assay [1], in assay [2], in assay [15], in [9] and in [10] was “inactive” in each case. Further, the Potency in [5] was 43.3 µM (active); in [7] it was 71 µM (active); in assay [8], 56.4 µM (active); in assay [14], 28.3 µM (active).
